Composite z-score and z-score data for nine compounds are collected here from PubChem BioAssay.

Activity calls are given as the source filed them.

The nature of assay [1]: binders of probe aFSTL3 on microarray, primary screen, stem cell growth factor project, biochemical, small-molecule microarray, fluorescence 635/667 (AID 1064).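 Also: measures binding of the biotinylated anti-FSTL3 antibody to printed compounds.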 The conditions noted are these: higher = more signal; small-molecule microarray, probe aFSTL3, fluorescence unless noted.
Assay [2] in a line: binders from COS7 lysate, DM2A8 probe, primary screen, torsin A project, cell lysate, small-molecule microarray, fluorescence 635/667 (AID 1065). The conditions noted are these: higher = more signal; small-molecule microarray, COS7 cell lysate, probe DM2A8, fluorescence, COS7 lysate expressing mutant human TOR1A unless noted.
Assay [3] can be described thus: binders of probe aFGF2 on microarray, primary screen, stem cell growth factor project, biochemical, small-molecule microarray, fluorescence 635/667 (AID 1067).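 Also: measures binding of biotinylated aFGF2 protein to printed compounds on slides; z-score merges feature fluorescence and signal-to-noise across triplicate slides.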 As to conditions: higher = more signal; small-molecule microarray, probe aFGF2, fluorescence unless noted.
Assay [4] in a line: binders of probe aFGF10 on microarray, primary screen, stem cell growth factor project, biochemical, small-molecule microarray, fluorescence 635/667 (AID 1071).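 Also: score merges 667 nm spot intensity and signal to noise from triplicate slides.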 The conditions noted are these: higher = more signal; small-molecule microarray, probe aFGF10, fluorescence unless noted.
Assay [5] has as its target Neurogenic locus notch homolog protein 2 (Homo sapiens) (UniProt Q04721). Nature of the assay: Notch2 binders on small-molecule microarrays, primary screen, biochemical, small-molecule microarray, 635 nm fluorescence, stem cell growth factors (AID 1073). The conditions noted are these: Notch2 binding, higher = more signal.
For assay [6], the target named is Pro-neuregulin-1, membrane-bound isoform (Homo sapiens) (UniProt Q02297). Nature of the assay: NRG1 binders on small-molecule microarrays, primary screen, psychiatric disease protein project, biochemical, small-molecule microarray, fluorescence 635/667 (AID 1075).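 Also: score combines 667 nm spot fluorescence with signal to noise.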 The conditions noted are these: NRG1 binding, 635 nm fluorescence, higher = more signal.
Assay [7] concerns Neuregulin-1 EGF-like domain. Nature of the assay: binders of neuregulin-1 EGF-like domain, primary screen, biochemical, small-molecule microarray, 635 nm fluorescence (AID 1081).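 Also: binding of the protein to compounds printed on small-molecule microarray slides.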 As to conditions: small-molecule microarray binding, higher = more signal.
Assay [8] is described as follows: FRG1 promoter luciferase signal modulators, primary screen, FRG1 inhibition for FSHD, cell-based, C2C12 myotubes, firefly/Renilla luciferase, luminescence (AID 1084). As to conditions: higher = more signal, called active from +8 up or from −8 down unless noted.
The nature of assay [9]: binders of probe aFST on microarray, primary screen, stem cell growth factor project, biochemical, small-molecule microarray, fluorescence 635/667 (AID 1086).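 Also: score merges 667 nm fluorescence with signal-to-noise of each printed compound spot.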 The conditions noted are these: higher = more signal.
The nature of assay [10]: binders of probe aHhip on microarray, primary screen, stem cell growth factor project, biochemical, small-molecule microarray, fluorescence 635/667 (AID 1087).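 Also: score merges spot fluorescence at 667nm with spot signal to noise ratio.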 As to conditions: higher = more signal.
The subject of assay [11] is PRMT1 (protein arginine N-methyltransferase 1). Nature of the assay: PRMT1 binders on small-molecule microarrays, primary screen, biochemical, small-molecule microarray, 635 nm fluorescence (AID 1088).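 Also: binding of Prmt1 protein to compounds spotted on small-molecule microarray slides.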 The conditions noted are these: small-molecule microarray binding, higher = more signal.
A short description of assay [12]: yeast growth modulation, basal conditions, primary screen, YJM789 clinical isolate, OD600, 24 h (AID 1089).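 Also: growth of clinical yeast isolate S. cerevisiae YJM 789 seeded 1000 cells per well; test concentration not given here.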 The conditions noted are these: S. cerevisiae YJM789 growth; higher = more signal, called active from +8 up or from −8 down unless noted.
Assay [13] in a line: fission yeast growth modulation, primary screen, strain 972, OD600, 24 h, no modulator (AID 1090).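 Also: basal condition with compound alone and no growth modifier present; test concentration not given here.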 As to conditions: S. pombe 972 growth; higher = more signal, called active from +8 up or from −8 down unless noted.
Assay [14] is described as follows: S. cerevisiae growth modulation with rapamycin, primary screen, strain BY4716, OD600, 96 h (AID 1091). Also: test concentration not given here. As to conditions: higher = more signal, called active from +8 up or from −8 down unless noted.
In assay [15] the target is Torsin-1A-interacting protein 2 (Homo sapiens) (UniProt Q8NFQ8). Nature of the assay: LULL1 binders on small-molecule microarray, primary screen, cell lysate, human LULL1 lysate, 635/667 nm fluorescence (AID 1092).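 Also: probe is lysate of COS7 cells overexpressing human LULL1; score merges per-feature 667 nm fluorescence with signal-to-noise.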 As to conditions: hLULL1 lysate binding, 635 nm fluorescence, higher = more signal.
Assay [16] is described as follows: E. coli growth modulation, two-sided OD650, primary screen, E. coli filamentation project, strain DRC41, 24 h (AID 1093).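 Also: MC1000 strain lacking acrAB efflux and sulA so SOS filamentation is blocked; test concentration not given here.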 The conditions noted are these: OD650, 24 h; higher = more signal, called active from +8 up or from −8 down unless noted.
The nature of assay [17]: small-molecule microarray binders of probe aLefty2, primary screen, biochemical, biotinylated probe, 635/667 nm fluorescence (AID 1094).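 Also: score merges spot fluorescence near 667 nm with spot signal-to-noise ratio.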 As to conditions: higher = more signal; small-molecule microarray, probe aLefty2, fluorescence unless noted.
Assay [18] deals with Noggin (protein binding on small-molecule microarray). Nature of the assay: Noggin binders on small-molecule microarray, primary screen, biochemical, 635/667 nm fluorescence (AID 1095).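 Also: score merges 667 nm feature fluorescence with signal to noise over triplicate slides.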 As to conditions: 635 nm fluorescence, higher = more signal.
The target of assay [19] is Neurogenic locus notch homolog protein 3 (Homo sapiens) (UniProt Q9UM47). Nature of the assay: NOTCH3 binders on small-molecule microarray, primary screen, biochemical, 635/667 nm fluorescence (AID 1096). As to conditions: NOTCH3 binding, 635 nm fluorescence, higher = more signal.
Assay [20] can be described thus: small-molecule microarray binders of probe aEGFR, primary screen, biochemical, biotinylated probe, 635/667 nm fluorescence (AID 1097).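 Also: probe is a biotinylated anti-EGFR antibody binding compounds printed on slides; score combines fluorescence near 667 nm and signal to noise of each spot.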 As to conditions: higher = more signal; small-molecule microarray, probe aEGFR, fluorescence unless noted.

Chain of Pro-neuregulin-1, membrane-bound isoform (Homo sapiens) (Q02297 whole entry, looked up, the tested form may be a part, canonical isoform): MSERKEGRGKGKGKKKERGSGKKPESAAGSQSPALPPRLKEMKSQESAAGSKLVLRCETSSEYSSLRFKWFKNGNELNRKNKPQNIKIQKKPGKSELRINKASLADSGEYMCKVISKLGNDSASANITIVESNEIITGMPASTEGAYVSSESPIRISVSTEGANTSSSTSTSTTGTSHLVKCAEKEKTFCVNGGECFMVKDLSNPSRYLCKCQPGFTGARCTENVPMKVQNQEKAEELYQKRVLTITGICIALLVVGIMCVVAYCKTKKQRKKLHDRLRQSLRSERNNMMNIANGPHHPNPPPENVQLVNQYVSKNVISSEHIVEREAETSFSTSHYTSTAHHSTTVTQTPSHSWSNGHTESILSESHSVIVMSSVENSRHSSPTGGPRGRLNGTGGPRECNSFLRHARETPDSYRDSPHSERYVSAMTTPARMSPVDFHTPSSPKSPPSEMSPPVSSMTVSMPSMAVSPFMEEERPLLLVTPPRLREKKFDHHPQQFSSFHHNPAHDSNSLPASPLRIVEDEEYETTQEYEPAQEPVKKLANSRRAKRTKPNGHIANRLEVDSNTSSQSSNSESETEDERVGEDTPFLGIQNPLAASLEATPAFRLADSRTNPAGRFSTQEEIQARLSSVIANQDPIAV
Chain of Neurogenic locus notch homolog protein 3 (Homo sapiens) (Q9UM47 whole entry, looked up): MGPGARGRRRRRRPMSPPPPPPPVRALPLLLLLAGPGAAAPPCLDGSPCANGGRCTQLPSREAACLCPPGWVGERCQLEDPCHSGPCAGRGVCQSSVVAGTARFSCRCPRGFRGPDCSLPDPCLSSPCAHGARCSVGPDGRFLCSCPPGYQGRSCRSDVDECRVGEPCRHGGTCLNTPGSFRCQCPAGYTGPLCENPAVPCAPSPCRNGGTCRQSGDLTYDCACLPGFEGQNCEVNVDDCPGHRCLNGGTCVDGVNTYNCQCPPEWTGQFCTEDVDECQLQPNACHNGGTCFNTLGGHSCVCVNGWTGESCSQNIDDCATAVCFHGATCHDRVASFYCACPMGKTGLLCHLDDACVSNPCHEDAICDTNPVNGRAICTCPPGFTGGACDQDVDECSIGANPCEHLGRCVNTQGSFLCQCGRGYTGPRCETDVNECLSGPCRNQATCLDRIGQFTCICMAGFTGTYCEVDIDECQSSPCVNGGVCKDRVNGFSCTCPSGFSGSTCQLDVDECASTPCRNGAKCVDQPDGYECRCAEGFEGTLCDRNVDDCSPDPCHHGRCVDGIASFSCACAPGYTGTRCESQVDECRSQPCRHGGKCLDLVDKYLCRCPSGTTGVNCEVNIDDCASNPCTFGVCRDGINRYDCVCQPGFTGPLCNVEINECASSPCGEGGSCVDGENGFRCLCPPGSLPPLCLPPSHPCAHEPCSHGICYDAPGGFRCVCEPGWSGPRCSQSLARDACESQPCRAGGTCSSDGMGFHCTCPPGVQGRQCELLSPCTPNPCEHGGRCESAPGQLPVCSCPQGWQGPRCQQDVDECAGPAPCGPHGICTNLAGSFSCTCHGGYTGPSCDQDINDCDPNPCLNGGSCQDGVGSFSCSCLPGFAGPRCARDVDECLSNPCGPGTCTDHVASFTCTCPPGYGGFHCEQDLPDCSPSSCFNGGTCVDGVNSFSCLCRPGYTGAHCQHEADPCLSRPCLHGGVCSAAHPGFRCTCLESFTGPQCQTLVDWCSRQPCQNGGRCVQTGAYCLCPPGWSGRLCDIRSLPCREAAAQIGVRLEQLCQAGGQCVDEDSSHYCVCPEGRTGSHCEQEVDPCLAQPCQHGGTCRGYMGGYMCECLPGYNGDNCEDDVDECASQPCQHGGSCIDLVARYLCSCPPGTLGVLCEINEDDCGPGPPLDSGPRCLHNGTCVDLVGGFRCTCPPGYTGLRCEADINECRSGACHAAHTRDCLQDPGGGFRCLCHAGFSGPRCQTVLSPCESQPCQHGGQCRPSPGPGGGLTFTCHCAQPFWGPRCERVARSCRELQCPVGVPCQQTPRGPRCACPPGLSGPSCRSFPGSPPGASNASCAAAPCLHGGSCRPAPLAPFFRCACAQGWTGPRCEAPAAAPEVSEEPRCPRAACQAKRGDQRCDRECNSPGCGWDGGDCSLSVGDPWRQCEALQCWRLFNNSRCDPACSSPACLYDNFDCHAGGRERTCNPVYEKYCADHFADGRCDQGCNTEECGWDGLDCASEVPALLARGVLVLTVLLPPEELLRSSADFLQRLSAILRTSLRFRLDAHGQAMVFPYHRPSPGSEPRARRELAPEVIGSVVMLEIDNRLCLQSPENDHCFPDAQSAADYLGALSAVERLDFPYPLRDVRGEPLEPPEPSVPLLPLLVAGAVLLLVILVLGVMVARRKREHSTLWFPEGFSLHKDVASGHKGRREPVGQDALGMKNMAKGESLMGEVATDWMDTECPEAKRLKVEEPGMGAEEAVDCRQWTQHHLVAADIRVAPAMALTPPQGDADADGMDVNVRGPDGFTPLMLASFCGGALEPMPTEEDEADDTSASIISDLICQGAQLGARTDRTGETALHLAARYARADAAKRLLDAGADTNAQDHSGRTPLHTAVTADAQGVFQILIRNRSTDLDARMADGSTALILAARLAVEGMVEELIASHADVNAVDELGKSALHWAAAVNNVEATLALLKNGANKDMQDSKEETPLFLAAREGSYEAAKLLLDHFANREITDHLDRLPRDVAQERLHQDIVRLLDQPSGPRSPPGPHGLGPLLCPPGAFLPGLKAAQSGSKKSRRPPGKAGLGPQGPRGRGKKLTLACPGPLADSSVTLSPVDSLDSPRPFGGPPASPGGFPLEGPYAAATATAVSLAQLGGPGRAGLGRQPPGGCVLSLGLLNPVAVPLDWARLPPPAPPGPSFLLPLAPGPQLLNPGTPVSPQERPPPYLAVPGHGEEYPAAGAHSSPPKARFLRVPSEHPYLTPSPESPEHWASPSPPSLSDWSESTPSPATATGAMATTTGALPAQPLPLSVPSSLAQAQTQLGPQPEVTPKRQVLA
Chain of Torsin-1A-interacting protein 2 (Homo sapiens) (Q8NFQ8 whole entry, looked up): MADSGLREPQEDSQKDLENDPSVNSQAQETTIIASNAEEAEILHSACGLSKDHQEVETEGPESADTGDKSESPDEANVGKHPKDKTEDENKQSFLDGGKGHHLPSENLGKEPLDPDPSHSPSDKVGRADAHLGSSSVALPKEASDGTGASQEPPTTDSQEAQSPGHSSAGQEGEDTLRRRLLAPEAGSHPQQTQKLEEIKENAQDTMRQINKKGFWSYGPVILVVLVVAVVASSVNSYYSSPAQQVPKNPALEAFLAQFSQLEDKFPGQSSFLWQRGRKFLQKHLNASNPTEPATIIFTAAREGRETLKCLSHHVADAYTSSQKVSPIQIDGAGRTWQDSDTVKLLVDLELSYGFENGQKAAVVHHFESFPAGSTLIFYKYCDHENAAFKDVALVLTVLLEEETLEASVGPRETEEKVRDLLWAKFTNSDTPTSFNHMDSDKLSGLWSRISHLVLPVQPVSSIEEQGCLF

Consider `COc1cc2c(cc1O)C(C)N(C)CC2` (stereo not given), for which the composite z-score is 0.661 in assay [1]; -0.144 in assay [2]; -0.0345 in [3]; -0.021 in assay [4]; 0.358 in assay [5]; -0.0581 in assay [6]. The composite z-score in assay [7] was 1.14; in assay [9] it was -0.0662; in [10], 0.176; in assay [11] it was -0.474; in assay [15], 0.0713; in assay [17], 0.0914. Besides, the composite z-score was -0.19 in assay [18], -0.245 in assay [19] and 0.0841 in [20]. For the same compound, the z-score in assay [8] was -1.13 (inactive); in [12], 0.051 (inactive); in [13], -2.28 (inactive); in [14] it was -1.65 (inactive); in [16], 0.891 (inactive).

Take `CCCc1cc2c(n1Cc1ccc(C)cc1)C(C)C1CN(C(=O)c3ccccc3)C(C)(C(=O)OC)C21` (stereo not given): the composite z-score in assay [1] was determined as 1.37; in assay [2], 1.32; in assay [3], 0.459; in assay [4] it was 1.14; in [5] it was 1.43; in assay [6] it was 1.32. For the same compound, the composite z-score amounted to 1.08 in assay [7]; 1.95 in assay [9]; 0.321 in [10]; 0.0451 in assay [11]; 3.08 in assay [15]; 1.02 in assay [17]. Further, the composite z-score in [18] was -0.366; in assay [19], 1.11; in assay [20] it was 0.834. Moreover, the z-score in [8] is -0.876 (inactive); in [12] it was -1.78 (inactive); in assay [13], 0.625 (inactive); in assay [14], -0.689 (inactive); in assay [16] it was -0.694 (inactive).

`CCCC[C@@H]1C[C@H]1[C@@H](NP(=O)(c1ccccc1)c1ccccc1)c1ccc(Cl)cc1`: the composite z-score in [1] was 1.68; in assay [2], -1.94; in assay [3] it was -0.129; in assay [4], -0.0013; in assay [5] it was -0.438; in assay [6], 0.291. Besides, the composite z-score is 0.142 in [7]; -0.22 in [9]; -0.0994 in assay [10]; -0.571 in assay [11]; 0.748 in assay [15]; 0.195 in [17]. The composite z-score in assay [18] is -1.67; in assay [19], -0.582; in assay [20], -0.263. Moreover, the z-score in [8] is 0.695 (inactive); in [12], -0.513 (inactive); in [13] it was -10.8 (active); in assay [14], 0.0654 (inactive); in assay [16], -0.412 (inactive).

With `COC(=O)[C@@]1(Cc2ccccc2)[C@H]2c3cc(C(=O)N(C)C)[nH]c3C[C@H]2CN1C(=O)c1ccccc1`, the composite z-score in assay [1] is 0.469; in [2], -0.365; in assay [3], -0.0063; in assay [4] it was -0.12; in [5], 0.335; in assay [6], 1.03. For the same compound, the composite z-score in assay [7] was 0.954; in [9], -0.0765; in [10] it was 0.0176; in assay [11], -0.94; in [15], 0.745; in [17] it was -0.0238. The composite z-score in assay [18] is -1.23; in [19], -0.984; in [20] it was -0.116. Also, the z-score is 1.82 (inactive) in [8]; 0.0969 (inactive) in [12]; 0.8 (inactive) in assay [13]; 0.98 (inactive) in assay [14]; -0.482 (inactive) in [16].

In the case of `CCCC=C(CCC)[C@@H](NP(=O)(c1ccccc1)c1ccccc1)c1ccccc1`, the composite z-score is -0.335 in assay [1]; 0.0595 in assay [2]; 0.0354 in assay [3]; 0.33 in assay [4]; 1.25 in assay [5]; -0.0154 in [6]. Further, the composite z-score was 0.318 in [7]; 0.714 in assay [9]; 0.408 in assay [10]; 0.905 in assay [11]; 0.732 in assay [15]; -0.17 in [17]. Further, the composite z-score in assay [18] was 1.11; in assay [19] it was 0.474; in [20], -0.106. Moreover, the z-score in assay [8] was -0.763 (inactive); in assay [12], -0.564 (inactive); in assay [13], 0.652 (inactive); in assay [14], 0.0781 (inactive); in assay [16], -0.431 (inactive).

Turning to `CCCc1cc2c(n1Cc1cccc(Cl)c1)C(C)C1CN(C(=O)c3ccccc3)C(C)(C(=O)OC)C21` (stereo not given), the composite z-score is 1.04 in assay [1]; 0.49 in [2]; 0.169 in assay [3]; 0.241 in assay [4]; 1.51 in assay [5]; 1.92 in assay [6]. Moreover, the composite z-score in [7] was 1.11; in assay [9] it was 0.578; in assay [10] it was 0.192; in assay [11], -0.287; in assay [15], 3.21; in assay [17], 0.411. Besides, the composite z-score is -0.146 in assay [18], 1.11 in assay [19] and 0.118 in [20]. Besides, the z-score in assay [8] is 0.703 (inactive); in [12], -0.319 (inactive); in [13], 0.431 (inactive); in assay [14], 0.282 (inactive); in [16], -0.449 (inactive).

As for `COC(=O)NCC=Cc1nc(CCC=CC(=O)O[C@H]2CC3CC(=O)O[C@@H](C=CCC(C)C)C[C@@H]4CC[C@H](C)[C@@H](C[C@@H](OC)C[C@H](C2)O3)O4)co1`, the composite z-score in [1] was -0.117; in assay [2] it was -0.381; in assay [3], -0.114; in [4] it was -0.328; in assay [5], -0.896; in assay [6] it was -0.657. Further, the composite z-score was -0.905 in [7]; -0.15 in [9]; -0.12 in assay [10]; -1.35 in assay [11]; -0.562 in assay [15]; -0.174 in [17]. The composite z-score is -0.593 in [18], -2 in [19] and -0.201 in [20]. The z-score in assay [8] is 0.524 (inactive); in assay [12] it was -1.77 (inactive); in [13] it was -4.74 (inactive); in assay [14], -0.209 (inactive); in assay [16] it was 0.162 (inactive).

For `OCc1ccc(C2=CC(C3CC3)N(Cc3sc4ccccc4c3Cl)CC2)cc1` (stereo not given), the composite z-score in assay [1] is 0.0908; in [2], 1.02; in assay [3] it was -0.107; in [4] it was 0.261; in assay [5], 0.166; in assay [6], 0.503. Moreover, the composite z-score was 1.14 in assay [7]; 0.19 in [9]; -0.0296 in assay [10]; 1.56 in [11]; 1.55 in assay [15]; -0.0416 in assay [17]. The composite z-score is 0.448 in assay [18], 0.68 in assay [19] and -0.0493 in [20]. Further, the z-score in assay [8] was -1.71 (inactive); in assay [12], -0.102 (inactive); in assay [13] it was -5.01 (inactive); in assay [14], 1.47 (inactive); in assay [16] it was -1.09 (inactive).

Regarding `COC(=O)[C@H]1C(=O)c2ccccc2O[C@@](C(=O)OC)(c2ccccc2)[C@@H]1c1ccccc1`, the composite z-score in assay [1] is -0.384; in assay [2], -0.262; in [3], -0.149; in assay [4], 0.179; in assay [5], 0.343; in [6], -0.454. The composite z-score in [7] is -1.02; in assay [9], -0.204; in assay [10], -0.134; in assay [11], -1.47; in assay [15], -0.565; in assay [17], -0.159. Also, the composite z-score was -0.054 in [18], -1.01 in assay [19] and -0.0093 in assay [20]. Further, the z-score is -0.748 (inactive) in assay [8]; -0.644 (inactive) in [12]; -1.77 (inactive) in assay [13]; 0.225 (inactive) in [14]; 0.161 (inactive) in assay [16].
